This passage reports Potency and activity change, negative = inhibition results from PubChem BioAssay (Tox21).

Several values for one entry are separate records, joined by “and”; a condition that tells them apart may be missing. Identical values can stand only once. Inconclusive results are not listed. A call without a number means that no potency is given here. Where a structure was tested more than once in an assay, its records may differ in their call. Activity calls are given as the source filed them. Calls come from the whole dose curve.
Potency is the fitted concentration of half-maximal effect.

This test can be described thus: qHTS assay to identify small molecule antagonists of the sonic hedgehog signaling (Shh) pathway (AID 1259369). Note: nearly all actives have a fitted effect of over 45% in size. To be noted: NIH/3T3 Gli1-Luc reporter, Shh antagonist, luminescence 24 h; series mostly up to 42.5 µM. An excerpt:
U.S. Tox21 Program National Center for Advancing Translational Sciences [NCATS] NIH Chemical Genomics Center [NCGC] U.S. Environmental Protection Agency [EPA] National Institutes of Environmental Health Sciences [NIEHS] National Toxicology Program [NTP] U.S. Food and Drug Administration [FDA] Tox21 Assay Overview: The sonic hedgehog (Shh) pathway is essential for normal embryonic development. Dysregulation of the Shh pathway can cause severe developmental defects in organs. Therefore chemicals that interfere with the pathway are potential developmental toxicants. A cell line designated 3T3Gli1-Luc (DMB/OARSA/CFSAN/FDA, Laurel, MD), a NIH/3T3 derived clone containing stably integrated Gli1-Luc reporter is used to detect chemical interference of the Shh pathway, by changes in the expression of the firefly Luc gene under the control of the Gli1 transcriptional response element. This cell line was used to screen Tox21 libraries for identifying and prioritizing the potential developmental toxicants that interfere Shh pathway. Conditioned medium-stimulated mode was used to screen for chemicals inhibiting Shh signaling.
Tox21 Assay Protocol Summary: 3T3 Gli1-Luc cells were dispensed at 2,000 per well in 5uL of culture medium into white solid bottom 1536-well plates (Greiner Bio-One, Monroe, NC) using a Multidrop Combi (Thermo Scientific, Waltham, MA) dispenser. The assay plates were incubated at 37 C and 5% CO2 for 4hr, and then 23nL of compounds dissolved in DMSO and positive control were transferred using a Pintool station (Wako, San Diego, CA). The compound transfer was followed by the addition of 1ul conditioned medium or assay buffer using two separate tips of Flying Reagent Dispenser (FRD, Aurora Discovery, San Diego, CA). The assay plates were incubated at 37C and 5% CO2 for 24hr. For luciferase read, 4uL of Amplite Luciferase reporter gene assay reagent (AAT Bioquest, Inc. Sunnyvale, CA) was added to each well of the assay plates using FRD and incubated at room temperature for 30min. The luminescence signal was measured using a ViewLux plate reader (Perkin Elmer, Shelton, CT).
`C1OCOCO1`: the Potency entry was “inactive”.

Take `O=c1cc(-c2ccccc2)oc2ccccc12`: the Potency was 15.3 µM (active).

As to `Oc1ccc(C2CNCCc3c2cc(O)c(O)c3Cl)cc1` (stereo not given), the Potency result was “inactive”.

As for `Cc1c(NC(C)C)c(=O)n(-c2ccccc2)n1C`, the Potency entry was “inactive”.

For the compound `OC[C@]1(O)OC[C@@H](O)[C@H](O)[C@@H]1O`, the Potency entry was “inactive”.

For `CC(C)c1cc2c(cc1S(=O)(=O)O)[C@@]1(C)CCC[C@@](C)(C(=O)O)[C@@H]1CC2`, the Potency result was “inactive”.

Regarding `C=C(C)CS(=O)(=O)O`, the Potency result was “inactive”.

For `O=C1OC(=O)C2CCCCC12` (stereo not given), the Potency entry was “inactive”.

With `Cc1cccc(C)c1NC(=O)C(C)N` (stereo not given), the Potency result is “inactive”.

For the compound `COc1cc(C(=O)N2CCCCCCC2)cc(OC)c1OC`, the Potency entry was “inactive”.

As to `CC/C=C\CC/C=C/CO`, the Potency entry was “inactive”.

As to `FC(F)OC(Cl)C(F)(F)F` (stereo not given), the Potency result was “inactive”.

`C[C@](N)(Cc1ccc(O)cc1)C(=O)O`: the activity change, negative = inhibition was 37.1% [at 8.39 µM] (inactive).

As for `Nc1ccc(S(=O)(=O)Nc2ccnn2-c2ccccc2)cc1`, the Potency entry is “inactive”.

As for `CCC(C)C1CCCCC1=O` (stereo not given), the Potency entry was “inactive”.

Regarding `NC(=O)c1ccc(N)cc1`, the Potency entry is “inactive”.

As for `CC(C)OC(=O)c1ccccc1`, the Potency result was “inactive”.

Turning to `C[C@@H]1CCN(C(=O)[C@H](CCCN=C(N)N)NS(=O)(=O)c2cccc3c2NC[C@H](C)C3)[C@@H](C(=O)O)C1`, the Potency result was “inactive”.

As for `CC(C(=O)O)c1ccc(CC2CCCC2=O)cc1` (stereo not given), the Potency result is “inactive”.

As to `CCCC(=O)O[C@]1(C(=O)CO)CC[C@H]2[C@@H]3CCC4=CC(=O)CC[C@]4(C)[C@H]3[C@@H](O)C[C@@]21C`, the Potency result is “inactive”.

For the compound `C=COCC1CCC(CO)CC1` (stereo not given), the Potency entry was “inactive”.

For `COCCc1ccc(OCC(O)CNC(C)C)cc1` (stereo not given), the Potency entry was “inactive”.

Regarding `O=c1n(CCO)c(=O)n(CCO)c(=O)n1CCO`, the Potency entry is “inactive and 27.3 µM (active)”.

As for `CCc1nccnc1CC`, the Potency result was “inactive”.

For `CC(=O)CC(C)(C)C1CCCCC1`, the Potency entry was “inactive”.

Regarding `COC(=O)CCSCCC(=O)OC`, the Potency result was “inactive”.

As for `CC(NC(CCc1ccccc1)C(=O)O)C(=O)N1C(=O)N(C)CC1C(=O)O` (stereo not given), the Potency entry is “inactive”.

Turning to `CC(C)NCCCC1(C(N)=O)c2ccccc2-c2ccccc21`, the Potency entry was “inactive”.

As to `O=C1CCCCCCCCCCCN1`, the Potency result was “inactive”.

As for `COC(C)(C)CCCC(C)CC=O` (stereo not given), the Potency result was “inactive”.

In the case of `CCCc1cc(C(N)=S)ccn1`, the Potency result is “inactive”.

For `C=CCOCC(CC)(CO)COCC=C`, the Potency entry is “inactive”.

In the case of `NC(=O)COCCN1CCN(C(c2ccccc2)c2ccc(Cl)cc2)CC1` (stereo not given), the Potency entry was “inactive”.

In the case of `CCN1CCC[C@H]1CNC(=O)c1c(O)c(Cl)cc(Cl)c1OC`, the Potency entry was “inactive”.

Turning to `CC(C)(c1ccc(O)cc1)c1ccc(O)cc1`, the Potency is 38.1 µM (active) and 19.7 µM (active).

As to `O=Cc1cccc([N+](=O)[O-])c1`, the Potency entry is “inactive”.

Regarding `CCCCC/C=C\CCC=O`, the Potency entry is “inactive”.

`CN1CC(=O)NC1=N`: the Potency result is “inactive”.

As to `O=C1CCCN1C1CCCCC1`, the Potency result was “inactive”.

With `CCN(CC)CCOCCOC(=O)C1(c2ccccc2)CCCC1`, the Potency entry is “inactive”.
